PubChem BioAssay (NCI)
About 83,000 compounds went through this panel and 20% of them were active in at least one assay; those are over-represented in the sample as a whole.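 Method: cells in 96-well plates; compound added at one concentration; 48 h incubation; percent growth measured; values under 10 scored active.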 Activity calls are given as the source filed them.

Key:
Assay in all cases: NCI-60 one-dose screen, 48 h (100 = growth as untreated, 0 = no growth, -100 = all killed)
HCT-15 colon = details: 10 µM unless noted
HT29 colon = details: 10 µM unless noted
SNB-75 CNS = details: 10 µM unless noted
SNB-19 CNS = details: 10 µM unless noted
U251 CNS = details: 10 µM unless noted
PC-3 prostate = details: 10 µM unless noted
SK-MEL-5 melanoma = details: 10 µM unless noted
UACC-62 melanoma = details: 10 µM unless noted
LOX IMVI melanoma = details: 10 µM unless noted
SK-MEL-28 melanoma = details: 10 µM unless noted
SK-MEL-2 melanoma = details: 10 µM unless noted
EKVX NSCLC = details: 10 µM unless noted
SN12C renal = details: 10 µM unless noted
UO-31 renal = details: 10 µM unless noted
TK-10 renal = details: 10 µM unless noted
A498 renal = details: 10 µM unless noted
CCRF-CEM leukemia = details: 10 µM unless noted
MOLT-4 leukemia = details: 10 µM unless noted
CAKI-1 renal = details: 10 µM
ACHN renal = details: 10 µM unless noted

Measured: growth

CCc1c(C)c2cc3nc(NCc4ccccc4)oc3c(C)c2oc1=O
inactive: HCT-15 colon 74.7% | HT29 colon 60.5% | SNB-75 CNS 36.2% | SNB-19 CNS 59.2% | U251 CNS 54.8% | PC-3 prostate 73.3% | SK-MEL-5 melanoma 75.9% | UACC-62 melanoma 47.1% | LOX IMVI melanoma 80.4% | SK-MEL-28 melanoma 72.9% | SK-MEL-2 melanoma 83.6% | EKVX NSCLC 77.1% | SN12C renal 73.5% | UO-31 renal 80.1% | TK-10 renal 77.6% | A498 renal 49.2% | CCRF-CEM leukemia 79.6% | MOLT-4 leukemia 71.9%

Nc1ncnc2c1c(C(F)(F)F)cn2[C@@H]1O[C@H](CO)[C@@H](O)[C@H]1O
inactive: SNB-19 CNS 14.6% | PC-3 prostate 12.1% | SN12C renal 15.7%
active: HCT-15 colon 4.22% | HT29 colon 1.42% | SNB-75 CNS -35.1% | U251 CNS 3.73% | SK-MEL-5 melanoma -32.1% | UACC-62 melanoma -38.6% | LOX IMVI melanoma 6.25% | SK-MEL-28 melanoma 1.5% | SK-MEL-2 melanoma -42.6% | EKVX NSCLC 3.57% | UO-31 renal 2.15% | TK-10 renal 4.15% | A498 renal -43.2% | CCRF-CEM leukemia 5.79% | MOLT-4 leukemia 0.0629%

CC(CCC(=O)O)[C@H]1CCC2C3C(=O)C[C@@H]4CC(=O)CC[C@]4(C)C3CC(=O)[C@@]21C (some centres undefined)
inactive: HCT-15 colon 105% | HT29 colon 117% | SNB-75 CNS 110% | SNB-19 CNS 101% | U251 CNS 95% | PC-3 prostate 92.8% | SK-MEL-5 melanoma 105% | UACC-62 melanoma 93.2% | LOX IMVI melanoma 92.5% | SK-MEL-28 melanoma 119% | SK-MEL-2 melanoma 128% | EKVX NSCLC 93.6% | SN12C renal 93.2% | UO-31 renal 83.8% | TK-10 renal 116% | CAKI-1 renal 84.7% | A498 renal 88% | CCRF-CEM leukemia 103% | MOLT-4 leukemia 96.7%

COc1cc([C@@H]2c3cc4c(cc3C(OC3O[C@@H]5COC(C)O[C@H]5[C@H](O)[C@H]3O)C3COC(=O)[C@@H]32)OCO4)cc(OC)c1O (some centres undefined)
active: CAKI-1 renal 9.12% | CCRF-CEM leukemia 6.56% | MOLT-4 leukemia 2.96%
inactive: HCT-15 colon 73.1% | HT29 colon 64.5% | SNB-75 CNS 31.2% | SNB-19 CNS 27.4% | U251 CNS 13.5% | PC-3 prostate 63.3% | SK-MEL-5 melanoma 17.4% | UACC-62 melanoma 33.7% | LOX IMVI melanoma 12% | SK-MEL-28 melanoma 61.4% | SK-MEL-2 melanoma 74.6% | EKVX NSCLC 57.8% | SN12C renal 13% | UO-31 renal 64.3% | TK-10 renal 72.5% | A498 renal 36.2%

COc1cc2c(cc1OCCCCC(=O)Nc1ccc(-c3nc4ccccc4s3)cc1)N=C[C@@H]1CCCN1C2=O
active: HT29 colon -9.12% | SNB-75 CNS -67.7% | U251 CNS 7.5% | PC-3 prostate -4.92% | SK-MEL-5 melanoma -99.3% | UACC-62 melanoma -70.9% | LOX IMVI melanoma 1.99% | SK-MEL-28 melanoma -44% | SK-MEL-2 melanoma -2.21% | EKVX NSCLC 2.66% | UO-31 renal -31.6% | TK-10 renal -0.417% | ACHN renal 1.84% | A498 renal -79.3% | MOLT-4 leukemia -31.7%
inactive: HCT-15 colon 10.6% | SNB-19 CNS 14.1% | SN12C renal 15.3%

CCC(N)(C(=O)O)c1ccc(F)cc1 (centres undefined)
inactive: HCT-15 colon 104% | HT29 colon 94.9% | SNB-75 CNS 113% | SNB-19 CNS 107% | U251 CNS 90.7% | PC-3 prostate 81.4% | SK-MEL-5 melanoma 99.9% | UACC-62 melanoma 112% | LOX IMVI melanoma 96% | SK-MEL-28 melanoma 112% | SK-MEL-2 melanoma 98% | EKVX NSCLC 104% | SN12C renal 102% | UO-31 renal 98.5% | TK-10 renal 95.5% | A498 renal 117% | CCRF-CEM leukemia 94.8% | MOLT-4 leukemia 90.1%

Cc1c(C(C)(C)C)cc(C(C)(C)C)c2c1CN(C)CO2
inactive: HCT-15 colon 108% | HT29 colon 105% | SNB-75 CNS 102% | SNB-19 CNS 112% | U251 CNS 109% | PC-3 prostate 110% | SK-MEL-5 melanoma 127% | UACC-62 melanoma 114% | LOX IMVI melanoma 106% | SK-MEL-28 melanoma 102% | SK-MEL-2 melanoma 96.7% | EKVX NSCLC 105% | SN12C renal 107% | UO-31 renal 97% | TK-10 renal 102% | A498 renal 106% | CCRF-CEM leukemia 93.7% | MOLT-4 leukemia 109%

COc1ccc(-c2nnc(SCC(=O)Nc3ccc(C(=O)/C=C/c4ccc(Cl)cc4)cc3)o2)cc1OC
inactive: HCT-15 colon 81.3% | HT29 colon 89.8% | SNB-75 CNS 71.4% | SNB-19 CNS 84.6% | U251 CNS 88.5% | PC-3 prostate 84.6% | SK-MEL-5 melanoma 56.7% | UACC-62 melanoma 62.7% | LOX IMVI melanoma 79% | SK-MEL-28 melanoma 82.2% | SK-MEL-2 melanoma 72% | EKVX NSCLC 80.2% | SN12C renal 47.8% | UO-31 renal 72.3% | TK-10 renal 52.8% | A498 renal 88.7% | CCRF-CEM leukemia 65.1% | MOLT-4 leukemia 41.1%

CN(C)CC/C=C1\c2ccccc2Sc2ccc(Cl)cc21
inactive: HCT-15 colon 78.9% | HT29 colon 30.6% | SNB-75 CNS 52.4% | SNB-19 CNS 85.2% | U251 CNS 49.5% | PC-3 prostate 65% | SK-MEL-5 melanoma 34.1% | UACC-62 melanoma 47.1% | LOX IMVI melanoma 53.6% | SK-MEL-28 melanoma 55.9% | SK-MEL-2 melanoma 89.6% | EKVX NSCLC 78.6% | SN12C renal 48% | UO-31 renal 41.3% | TK-10 renal 75.8% | CAKI-1 renal 52.7% | A498 renal 89.5% | CCRF-CEM leukemia 59.4% | MOLT-4 leukemia 44.8%

CSc1nc(N)nc2c1ncn2C
inactive: HCT-15 colon 102% | HT29 colon 87.1% | SNB-75 CNS 96.4% | SNB-19 CNS 110% | U251 CNS 95.4% | PC-3 prostate 72.5% | SK-MEL-5 melanoma 100% | UACC-62 melanoma 102% | LOX IMVI melanoma 92.6% | SK-MEL-28 melanoma 109% | SK-MEL-2 melanoma 92.3% | EKVX NSCLC 94.2% | SN12C renal 97.6% | UO-31 renal 94.6% | TK-10 renal 93.5% | ACHN renal 106% | A498 renal 119% | CCRF-CEM leukemia 98.3% | MOLT-4 leukemia 87.6%

O=C(O)c1ccc2nc(-c3ccc(OCCCCCOc4ccc(-c5nc6ccc(C(=O)O)cc6[nH]5)cc4)cc3)[nH]c2c1
inactive: HCT-15 colon 74.3% | HT29 colon 51.4% | SNB-75 CNS 96% | SNB-19 CNS 59.6% | U251 CNS 96.4% | PC-3 prostate 90% | UACC-62 melanoma 53% | LOX IMVI melanoma 82% | SK-MEL-28 melanoma 46.9% | SK-MEL-2 melanoma 101% | EKVX NSCLC 113% | SN12C renal 62.2% | UO-31 renal 90.5% | ACHN renal 98.4% | A498 renal 53.6% | CCRF-CEM leukemia 76.1% | MOLT-4 leukemia 87.7%
active: SK-MEL-5 melanoma 3.26% | TK-10 renal -2.6%

COc1ccc2c(c1)O/C(=C/c1ccc(OCC(=O)Nc3ccc(S(N)(=O)=O)cc3)cc1)C2=O
inactive: HCT-15 colon 93.7% | HT29 colon 102% | SNB-75 CNS 89.8% | SNB-19 CNS 92.1% | U251 CNS 97.7% | PC-3 prostate 91% | SK-MEL-5 melanoma 94.3% | UACC-62 melanoma 88% | LOX IMVI melanoma 101% | SK-MEL-28 melanoma 108% | SK-MEL-2 melanoma 97.7% | EKVX NSCLC 97.5% | SN12C renal 98.1% | UO-31 renal 85.6% | TK-10 renal 115% | A498 renal 91.5% | CCRF-CEM leukemia 94.6% | MOLT-4 leukemia 88.3%

Nc1ccc(S(=O)(=O)Nc2ccnn2-c2ccccc2)cc1
inactive: HCT-15 colon 100% | HT29 colon 109% | SNB-75 CNS 106% | SNB-19 CNS 108% | U251 CNS 94.4% | PC-3 prostate 90.1% | SK-MEL-5 melanoma 105% | UACC-62 melanoma 107% | LOX IMVI melanoma 93.2% | SK-MEL-28 melanoma 119% | SK-MEL-2 melanoma 115% | EKVX NSCLC 93.8% | SN12C renal 99.7% | UO-31 renal 82.4% | TK-10 renal 117% | CAKI-1 renal 92.7% | A498 renal 107% | CCRF-CEM leukemia 107% | MOLT-4 leukemia 98.1%

COc1cc(NS(=O)(=O)c2ccc(N)cc2)ncn1
inactive: HCT-15 colon 108% | HT29 colon 120% | SNB-75 CNS 104% | SNB-19 CNS 99.8% | U251 CNS 102% | PC-3 prostate 99.8% | SK-MEL-5 melanoma 103% | UACC-62 melanoma 99.1% | LOX IMVI melanoma 94.3% | SK-MEL-28 melanoma 121% | SK-MEL-2 melanoma 160% | EKVX NSCLC 102% | SN12C renal 93.8% | UO-31 renal 86.2% | TK-10 renal 130% | CAKI-1 renal 94.6% | A498 renal 106% | CCRF-CEM leukemia 105% | MOLT-4 leukemia 99.6%

CCc1c(C)c2cc3c(c(C)c2oc1=O)OCC(=O)N3
inactive: HCT-15 colon 67.2% | HT29 colon 64.1% | SNB-75 CNS 14.3% | SNB-19 CNS 64.3% | U251 CNS 62% | PC-3 prostate 80.4% | SK-MEL-5 melanoma 81.1% | UACC-62 melanoma 69.6% | LOX IMVI melanoma 65.3% | SK-MEL-28 melanoma 92.7% | SK-MEL-2 melanoma 77.5% | EKVX NSCLC 35.9% | SN12C renal 72.9% | UO-31 renal 37.3% | TK-10 renal 15.1% | A498 renal 43.6% | CCRF-CEM leukemia 84.3% | MOLT-4 leukemia 80.7%

C[C@@H]1CC2C3C[C@H](F)C4=CC(=O)C=C[C@]4(C)[C@@]3(F)[C@@H](O)C[C@]2(C)[C@@]1(O)C(=O)CO (some centres undefined)
inactive: HCT-15 colon 101% | HT29 colon 102% | SNB-75 CNS 132% | SNB-19 CNS 91.8% | U251 CNS 105% | PC-3 prostate 86.1% | SK-MEL-5 melanoma 90.4% | UACC-62 melanoma 97.3% | LOX IMVI melanoma 92.1% | SK-MEL-28 melanoma 108% | SK-MEL-2 melanoma 94.2% | EKVX NSCLC 64.9% | SN12C renal 51.6% | UO-31 renal 71.6% | TK-10 renal 102% | CAKI-1 renal 75.8% | A498 renal 123% | CCRF-CEM leukemia 40% | MOLT-4 leukemia 76.8%

COC1OCC(OS(=O)(=O)c2ccc(C)cc2)C(OC(=O)c2ccccc2)C1OC(=O)c1ccccc1 (centres undefined)
inactive: HCT-15 colon 38.3% | SNB-75 CNS 32.5% | SNB-19 CNS 61.2% | U251 CNS 39.3% | PC-3 prostate 47.8% | SK-MEL-5 melanoma 30.7% | UACC-62 melanoma 36.1% | LOX IMVI melanoma 44.8% | SK-MEL-28 melanoma 57.7% | SK-MEL-2 melanoma 36.1% | EKVX NSCLC 53.4% | SN12C renal 74.3% | UO-31 renal 48.3% | TK-10 renal 88% | ACHN renal 54% | A498 renal 87.4% | MOLT-4 leukemia 48.9%
active: HT29 colon 7.49%
